Source: PubChem
DAGLB inhibitor – DAGLB lipase inhibitors, primary screen, biochemical, fluorescence, HTS. Diacylglycerol lipase-beta (Homo sapiens), Q8NCG7. HEK293T DAGLB membrane lysate, EnzChek fluorogenic substrate. inhibition, % at 5.17 µM. hit rate 0.059% among 340,000. AID 504411, 2011; in the data active = inhibition above about 34%
Target sequence (Q8NCG7 whole entry, looked up): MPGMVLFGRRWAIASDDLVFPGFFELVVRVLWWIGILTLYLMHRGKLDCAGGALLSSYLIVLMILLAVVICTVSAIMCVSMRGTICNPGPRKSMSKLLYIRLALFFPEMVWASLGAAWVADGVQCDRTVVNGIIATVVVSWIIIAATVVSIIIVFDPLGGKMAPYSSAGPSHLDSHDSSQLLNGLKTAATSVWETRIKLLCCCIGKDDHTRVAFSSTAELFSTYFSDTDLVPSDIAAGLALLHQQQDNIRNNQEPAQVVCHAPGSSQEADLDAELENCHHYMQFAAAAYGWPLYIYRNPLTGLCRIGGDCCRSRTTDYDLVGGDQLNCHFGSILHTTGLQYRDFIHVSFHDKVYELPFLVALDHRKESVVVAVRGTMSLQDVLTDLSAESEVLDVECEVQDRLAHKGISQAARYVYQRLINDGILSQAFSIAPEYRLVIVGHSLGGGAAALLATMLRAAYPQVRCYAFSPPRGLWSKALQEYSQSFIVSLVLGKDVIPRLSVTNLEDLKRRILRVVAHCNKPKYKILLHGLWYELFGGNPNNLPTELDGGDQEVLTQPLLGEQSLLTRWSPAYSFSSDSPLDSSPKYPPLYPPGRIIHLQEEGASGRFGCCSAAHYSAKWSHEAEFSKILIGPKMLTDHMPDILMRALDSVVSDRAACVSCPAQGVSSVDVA
PAFAH2 FP inh – PAFAH2 enzyme inhibitors, primary screen, biochemical, fluorescence polarization, human | recombinant PAFAH2, FP-rhodamine activity probe | inhibition, % at 3.39 µM | hit rate 0.99% among 340,000;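 active = inhibition above the mean over all tested compounds plus 3 SD, cut at about 30% in these data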;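 note: inhibitors block probe labeling of enzyme so polarization drops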
PAFAH1B3 FP inh – PAFAH1B3 enzyme inhibitors, primary screen, biochemical, fluorescence polarization, human. Platelet-activating factor acetylhydrolase IB subunit alpha1 (Homo sapiens), Q15102. recombinant PAFAH1B3, FP-rhodamine probe. inhibition, % at 3.39 µM. hit rate 0.28% among 340,000;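 active = inhibition above the screen-wide average of all tested compounds plus 3 SD, cut at about 25% in these data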
pPAFAH inh – pPAFAH enzyme inhibitors, primary screen, biochemical, fluorescence polarization, human. Platelet-activating factor acetylhydrolase (Homo sapiens), Q13093. recombinant pPAFAH, FP-rhodamine probe fluorescence polarization. inhibition, % at 3.39 µM. hit rate 1.5% among 330,000;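 active = inhibition above the mean inhibition across the screen plus 3 SD, cut at about 25% in these data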;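 note: inhibitors block binding of the rhodamine activity-based probe so polarization drops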
HTRA1 inh – HTRA1 serine protease inhibitors, primary screen, biochemical, fluorescence polarization, HTS. Q92743. recombinant HTRA1, FP-rhodamine activity-based probe. inhibition, % at 5.96 µM. hit rate 0.5% among 340,000; in the data active = inhibition above about 36%
PAFAH1B2 inh – PAFAH1B2 enzyme inhibitors, primary screen, biochemical, fluorescence polarization, human; recombinant PAFAH1B2, FP-rhodamine activity probe; inhibition, % at 3.39 µM; hit rate 1.2% among 340,000;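 active = inhibition above the mean of all tested compounds plus 3 SD, cut at about 24% in these data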
pPAFAH confirm – pPAFAH (PLA2G7) enzyme inhibitors, confirmation, biochemical, fluorescence polarization, human | inhibition, % at 3.39 µM | AID 463230, 2010 | shares compounds with pPAFAH inh | recombinant pPAFAH, FP-Rh probe fluorescence polarization | hit rate 72% among 2,300;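 active = mean inhibition of the triplicate above the hit cutoff set for the earlier primary screen, cut at about 25% in these data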
Large screens that a line does not name were inactive (follow-up assays come after a bar, where shown). Only some compounds are listed: those with a hit (about 2.8% of all), similar ones and a draw of the others.

Cc1c(NS(=O)(=O)c2cc(C(=O)NCCN(C)C)ccc2Cl)c(=O)n(-c2ccccc2)n1C	pPAFAH inh 51 | pPAFAH confirm inactive
COC(=O)c1c(NC(=O)/C=C/C(=O)O)sc(C)c1-c1ccc(C)c(C)c1	pPAFAH inh 44 | pPAFAH confirm 28
N#Cc1c(Nc2ccccc2)c(/C=N/N=C/c2ccccc2)c[nH]c1=O	none
O=C(CSc1nc2cc([N+](=O)[O-])ccc2n1-c1ccccc1)NCc1ccc2c(c1)OCO2	pPAFAH inh 44 | pPAFAH confirm 37
CCCCCCCCCCS(=O)(=O)N/N=C/c1ccc(O)cc1	pPAFAH inh 38 | pPAFAH confirm 44
O=C(CSc1nncc2ccccc12)Nc1ccc(C(=O)O)cc1	none
Cc1cc(NCCCn2ccnc2)n2nc(C)c(-c3ccccc3)c2n1	none
Cc1cccc(N(C)S(=O)(=O)c2c(C)noc2C)c1	none
O=C(NCc1ccccn1)c1ccc(NS(=O)(=O)c2cccc(Cl)c2)cc1	none (no result: pPAFAH inh)
COc1cc(/C=N/NC(=O)C(Cc2c[nH]c3ccccc23)NC(=O)OCC(C)C)cc([N+](=O)[O-])c1O (stereo not given)	pPAFAH inh 37 | pPAFAH confirm 31
O=C(CNC(=O)c1nc[nH]c1C(=O)NCc1ccccc1)OCc1ccccc1	pPAFAH inh 35 | pPAFAH confirm inactive
CCOC(=O)c1ccc(Nc2nc(C)nc3c2nnn3Cc2ccccc2)cc1	none
COc1cccc(CN(C)CC(=O)Nc2cccc(S(=O)(=O)N(C)c3ccccc3)c2)c1OC	none (no result: pPAFAH inh)
COc1ccc(S(=O)(=O)N2CCCCC2)cc1NC(=O)CNc1ccc(F)cc1C	none
CC1=C(C(=O)Nc2ccc(C(=O)N3CCN(c4cccc(Cl)c4)CC3)cc2)SCCO1	pPAFAH inh 42 | pPAFAH confirm inactive
CNC(=O)c1cn2c3c(ccc(Cl)c3c1=O)OC(C)C2 (stereo not given)	none (no result: pPAFAH inh)
Cc1ccc(S(=O)(=O)N2CCN(C(=O)COC(=O)c3ccccn3)CC2)c(C)c1	pPAFAH inh 44 | pPAFAH confirm inactive
O=C(NCCc1ccc2c(c1)OCCO2)c1cccc(S(=O)(=O)N2CCCC2)c1	pPAFAH inh 36 | pPAFAH confirm inactive
CC(=O)N1N=C(c2cccs2)CC1c1cc2cc(C)ccc2nc1Cl (stereo not given)	none
CNC(=O)[C@@H]1CCC(=O)N1	none
CCCOc1ccc(C(C)=O)cc1CSc1nc(O)cc(=O)[nH]1	pPAFAH inh 35 | pPAFAH confirm inactive
O=C(NNc1c2ccccc2nc2ccccc12)c1ccc(O)cc1	none
CC(=O)N1c2ccc(S(=O)(=O)N3CCC(C(=O)Nc4cccc(Cl)c4)CC3)cc2CC1C (stereo not given)	pPAFAH inh 39 | pPAFAH confirm inactive
CCOC(=O)c1c(NC(=O)/C=C/C(=O)O)sc(C)c1-c1ccc(C)c(C)c1	pPAFAH inh 54 | pPAFAH confirm 63
CCOC(=O)c1cc(C#N)c(SCC(=O)OC)[nH]c1=O	pPAFAH inh 35 | pPAFAH confirm inactive
COC(=O)[C@]1(Cc2ccccc2)N[C@H](CN(C)C(=O)Nc2ccc(Cl)cc2)[C@@H]2C(=O)N(C)C(=O)[C@@H]21	none
O=C(c1cccc(C(F)(F)F)c1)c1c[nH]c(C(=O)NCC2CCCO2)c1 (stereo not given)	none
COc1ccc(C(=O)COC(=O)c2ccc3c(c2)OCCO3)c(OC)c1	none (no result: pPAFAH inh)
COc1cc2nc(CN3CCOCC3)n(CC(=O)N3CCCCCC3)c(=O)c2cc1OC	pPAFAH inh 56 | pPAFAH confirm inactive
CCOc1ccc(OCCC(=O)OCC(=O)Nc2ccc(N3CCOCC3)cc2)cc1	pPAFAH inh 35 | pPAFAH confirm inactive
O=C(CN1C(=O)CSc2ccc(S(=O)(=O)N3CCOCC3)cc21)NCc1cccnc1	none
CC(=O)OCCNc1cc(N2CCN(C)CC2)c2noc3c2c1C(=O)c1ccccc1-3	none (no result: pPAFAH inh)
Cc1cc(-c2nnc(SCC(=O)Nc3nc(-c4ccc(Cl)cc4)cs3)o2)no1	pPAFAH inh 42 | pPAFAH confirm inactive
O=C(NNC(=S)Nc1ccc(Cl)c(Cl)c1)c1ccccn1	pPAFAH inh 37 | pPAFAH confirm 51
N#Cc1ccc(C(=O)OCC(=O)NC2CCCC2)cc1	none
Cc1ccc(S(=O)(=O)N2CCN(C(=O)CNC(=O)c3ccc(Cl)cc3)CC2)cc1	none
Cc1ccc(C)c(C(=O)COC(=O)CN2C(=O)C3C4C=CC(C4)C3C2=O)c1 (stereo not given)	none
O=C(O)CC(NC(=O)c1ccncc1)c1ccccc1 (stereo not given)	none
CN(C)/C=C/C(=O)/C=C/c1ccc(Cl)cc1	pPAFAH inh 37 | pPAFAH confirm inactive
COc1ccccc1C(=O)Nc1nnc(SCC(=O)NC2CCCC2)s1	none
O=C(CN1CCN(C(=O)C2COc3ccccc3O2)CC1)Nc1ccc(F)cc1 (stereo not given)	none (no result: DAGLB inhibitor, PAFAH2 FP inh, PAFAH1B3 FP inh, HTRA1 inh, PAFAH1B2 inh)
N=C1c2c(cc(=O)n3c2[nH]c2ccccc23)CN1CCN1CCOCC1	pPAFAH inh 36 | pPAFAH confirm inactive
O=C(Nc1ccc(S(=O)(=O)NCc2ccccc2)cc1)c1ccc(Br)o1	none
CCOC(=O)c1c(C)[nH]c(C)c1S(=O)(=O)N(C)CC(=O)Nc1ccccc1	pPAFAH inh 38 | pPAFAH confirm inactive
Cc1nc2nc(C(F)(F)F)[nH]c2nc1C	none (no result: PAFAH2 FP inh, PAFAH1B3 FP inh, pPAFAH inh, PAFAH1B2 inh)
COc1ccc(CN(C)C(=O)C2CSC3(C)CCC(=O)N23)c(OC)c1 (stereo not given)	none (no result: PAFAH2 FP inh, PAFAH1B3 FP inh, pPAFAH inh, PAFAH1B2 inh)
CCN(C(=O)CSc1nc2ccccc2n1CC(C)C)c1c(N)n(Cc2ccccc2)c(=O)[nH]c1=O	none (no result: pPAFAH inh)
Cc1ccc(S(=O)(=O)CCC(=O)OCC(=O)N2CCN(S(=O)(=O)c3ccc(Cl)cc3)CC2)cc1	none
O=C(/C=C/c1cc[n+](CC(=O)c2ccc3cccc4c3c2CC4)cc1)c1ccc2cccc3c2c1CC3	pPAFAH inh 71 | pPAFAH confirm 86
CCn1c(SCc2nc3sc(C(=O)O)c(C)c3c(=O)[nH]2)nc2ccccc21	PAFAH1B3 FP inh 43, pPAFAH inh 48 | pPAFAH confirm 47
N#CCCN(CCC#N)C(=O)C1c2ccccc2Oc2ccccc21	pPAFAH inh 65 | pPAFAH confirm inactive
COCCNC(=O)C(=O)c1cc(C)n(-c2ccc([N+](=O)[O-])cc2)c1C	pPAFAH inh 36 | pPAFAH confirm 28
